Experimental data from PubChem BioAssay AID1159580 (chemical genetic matrix, 2015).
Out of some 5,500 compounds screened, about 2,000 (36%) were called active. Not shown: some 18% with an inconclusive outcome. Rule as the data show it: active = normalized growth mostly below about 0.91 (no sharp cut-off); inconclusive = no clear call, values can overlap the other calls; inactive = mostly above about 0.92. The list shows a part of the results.

Test: chemical genetic growth profiling, strain panel (AID 1159580);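 also: tested at 20 µM; growth read once vehicle control cultures reached saturation at 30 °C; 1 = growth at the plate median or of vehicle wells; lower values mean less growth of the strain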
Conditions: S. cerevisiae deletion strains, growth OD

Measured: normalized growth

Cc1ncc(CSSCc2cnc(C)c(O)c2CO)c(CO)c1O
inactive: locus YHR030C, strain SLT2, stronger effect = lower value 1.01 | locus YHR079C, strain IRE1, stronger effect = lower value 1.01 | locus YJL095W, strain BCK1, stronger effect = lower value 0.995 | locus YJR066W, strain TOR1, stronger effect = lower value 0.945 | locus YLR113W, strain HOG1, stronger effect = lower value 0.983 | locus YNL183C, strain NPR1, stronger effect = lower value 0.948 | locus YOR231W, strain MKK1, stronger effect = lower value 1.01 | locus YPL256C, strain CLN2, stronger effect = lower value 1.01
